# Measured values taken from PubChem BioAssay (NCI).
# The panel holds about 83,000 compounds, 20% with a hit somewhere; the sample as a whole holds those more often.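 For each line, cells grew in 96-well plates with the test compound present at a single concentration for 48 hours.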 A number with no mark means an inactive call. Activity calls are given as the source filed them. The calls were made as follows: active = growth percent below 10; inactive = the rest.
# Experiments:
# Assay in all cases: NCI-60 one-dose screen, 48 h (100 = growth as untreated, 0 = no growth, -100 = all killed)
# Details in all cases: 10 µM unless noted
# NCI-H23 lung = system: NCI-H23 lung
# NCI-H226 lung = system: NCI-H226 lung
# NCI-H322M lung = system: NCI-H322M lung
# HOP-62 NSCLC = system: HOP-62 NSCLC
# NCI-H460 lung = system: NCI-H460 lung
# HOP-92 NSCLC = system: HOP-92 NSCLC
# A549/ATCC NSCLC = system: A549/ATCC NSCLC
# 786-0 renal = system: 786-0 renal
# COLO 205 colon = system: COLO 205 colon
SMILES,growth (NCI-H23 lung),growth (NCI-H226 lung),growth (NCI-H322M lung),growth (HOP-62 NSCLC),growth (NCI-H460 lung),growth (HOP-92 NSCLC),growth (A549/ATCC NSCLC),growth (786-0 renal),growth (COLO 205 colon)
O=C1NCCc2c1noc2-c1ccccc1,99.5%,104%,101%,94.9%,107%,104%,79.7%,96.5%,103%
O=C(NCCNC(=O)Oc1cccc2ccccc12)Oc1cccc2ccccc12,91.2%,79%,99.1%,84.7%,106%,79.8%,93.4%,106%,94.7%
O=C(N/N=C/c1cccc(O)c1O)c1ccccc1,28.2%,17.3%,13.9%,25.9%,3.29% (active),-4.33% (active),6.43% (active),22%,5.29% (active)
O=C1c2cccc(NCCN=Cc3ccccc3O)c2C(=O)c2c(NCCN=Cc3ccccc3O)cccc21,27.8%,73.1%,-19.2% (active),17.6%,4.28% (active),-38.3% (active),25.7%,36.7%,8.33% (active)
CC(C)=CCCC(C)c1ccc(C)c2c1OCN(CC1CCNCC1)C2 (configuration not stated),81.9%,103%,99.1%,95.4%,24.6%,12.3%,54.1%,-60.1% (active),75.9%
O=C(Nc1nc2ccc(OC(F)(F)F)cc2s1)c1ccc(F)cc1,-34.7% (active),20.6%,30%,26.1%,-13.1% (active),-14% (active),14.5%,16.2%,-17.4% (active)
CCCCCCCCCCCCC1CCCC(C)C1 (configuration not stated),105%,99.8%,95%,90.5%,101%,69.1%,93.1%,92.3%,98.1%
ICCC(c1ccccc1)(c1ccccc1)c1ccccc1,65.6%,89.8%,86.4%,55.8%,69.5%,40.6%,59.8%,43.8%,-61.5% (active)
COc1cnc2c(c1)C(=O)c1c-2n(CCCN2CCOCC2)c(=O)c2cc(F)ccc12,-15% (active),-64.5% (active),8.18% (active),-23% (active),-32.9% (active),-13.5% (active),-29.2% (active),-60.1% (active),-8.99% (active)
N#Cc1c(-c2ccccc2)cc(-c2ccccc2)n(CCC(=O)O)c1=O,72.9%,69.2%,91.2%,51.9%,45.3%,74.8%,46.6%,62.6%,61.2%
c1ccc(COc2ccc(Nc3ncnc4c3cnn4-c3ccccc3)cc2)cc1,109%,103%,84.1%,104%,93.7%,98.8%,104%,100%,107%
OC(c1cc(-c2cccc(Cl)c2)nc2ccccc12)C1CCCCN1 (configuration not stated),3.63% (active),31.2%,-12.3% (active),-67.3% (active),-47% (active),-17.6% (active),-90.4% (active),-82.6% (active),-85.7% (active)
COc1ccc(-c2cc(-c3cccnc3)nc(S(=O)(=O)CC(=O)Nc3ccc(C)cc3)c2C#N)cc1OC,85%,94.2%,91.7%,96.8%,101%,76%,93.4%,87.9%,96.5%
CC(C)C[C@H](NC(=O)/C=C/Cn1ccc2ccccc2c1=O)B(O)O,56.3%,-15.5% (active),85.4%,44.8%,84.6%,99.7%,69%,55.1%,49.7%
O=C(Nc1ccc(Cl)cc1)Nc1nc2ccc(OC(F)(F)F)cc2o1,68.6%,107%,113%,114%,81.8%,71.9%,75.1%,105%,118%
Oc1ccc(/C=N/Nc2nc3ccccc3s2)c(O)c1,56.8%,45%,11.9%,26.7%,10.9%,62.8%,18%,38.3%,89.3%
CN(C)CCCNc1nn2c(=O)c3ccccc3nc2c2ccccc12,54.1%,53.4%,61.9%,47.5%,19.9%,23.3%,24%,59%,37.1%
COC(=O)N/N=C/c1coc2ccc(Cl)cc2c1=O,99.4%,84.7%,99.2%,74.7%,102%,1.24% (active),103%,104%,91.4%
O=Cc1ncc(-c2ccc(C(F)(F)F)cc2)c(NC2CCCCCC2)n1,-73.1% [100 µM] (active),28.2% [100 µM],-5.95% [100 µM] (active),-94.9% [100 µM] (active),-51.3% [100 µM] (active),-95.4% [100 µM] (active),-79.2% [100 µM] (active),-82.1% [100 µM] (active),-60.5% [100 µM] (active)
CCN(CC)CCSc1ncnc2c1cnn2-c1ccc(S(N)(=O)=O)cc1,94.9%,92.9%,102%,98.4%,85.9%,50.9%,84.7%,95.3%,113%
Cc1ccc2c(c1)C(=O)/C(=C\Nc1ccc(C(N)=O)cc1)C(O)O2 (configuration not stated),114%,154%,95.8%,88.3%,111%,-17.9% (active),114%,110%,108%
O=C(O)CNC(=O)C1(N2C(=O)c3ccccc3C2=O)CCCC1,101%,96.7%,106%,110%,113%,124%,99%,94.1%,112%
COc1cnc2c(c1)C(=O)c1c-2n(CCCn2ccnc2)c(=O)c2cc(F)ccc12,-36.7% (active),-67.9% (active),-1.28% (active),-29.8% (active),-62.9% (active),-15.9% (active),-20.8% (active),-62.6% (active),-34% (active)
O=C1CSC(c2ccccc2Cl)N1c1nnc(Cn2nnc3ccccc32)o1 (configuration not stated),80.6%,96.1%,80.9%,91.9%,88%,56.8%,59.9%,88.7%,106%
Cc1cc(C)c2c(N)c3cccc(C)c3nc2n1,-28.6% (active),-10.6% (active),0.65% (active),-28.4% (active),-1.3% (active),-12.9% (active),-40.9% (active),-3.97% (active),-18.2% (active)
O=[N+]([O-])c1ccc(NS(=O)(=O)c2ccc(Cl)c(Cl)c2)cc1,81.5%,82.5%,111%,82%,77.7%,-1.71% (active),75.1%,76.5%,122%
NS(=O)(=O)c1ccc(-n2ncc3c(N/N=C/c4ccccc4)ncnc32)cc1,80.6%,107%,94.6%,104%,66.4%,87.6%,52%,93.2%,97.5%
O=C(Oc1ccccc1)C(Br)C(Br)c1ccccc1 (configuration not stated),112%,107%,179%,107%,109%,81.6%,91.9%,98.3%,49.4%
